Only some compounds are listed: those with a hit (about 32% of all), similar ones and a draw of the others.
CYP2C19 inhib: inhibitors of human CYP2C19; actives 21% (n = 96,000); AID 778; CYP2C19 Supersomes, luciferin-H EGE luminescence, 30 min; inhibition, % at 5 µM;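 active = CYP2C19 inhibition above a set limit at 5 µM in the primary screen, cut at about 50% in these data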;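 also: plate controls were negative control wells for no effect and 2.5 mM tranylcypromine positive control for full effect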
CYP2C19 activ: activators of human cytochrome P450 2C19. P33261. recombinant CYP2C19, luciferin-H EGE luminescence; active compounds read high; 0 = fully inhibited enzyme, 1 = untreated enzyme. activation factor at 5 µM. 96,000 tested, under 10 active;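 active = activation factor of at least 2 at 5 µM in the primary screen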;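 also: 0 = wells with 2.5 mM tranylcypromine and 1 = vehicle-only wells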
CYP2C9 activ: CYP2C9 (human) activation; actives 1.4% (n = 96,000); activation factor at 5 µM; AID 1024; recombinant CYP2C9, luciferin-H conversion, luminescence; active compounds read high; factor 1 = untreated enzyme, 0 = blocked;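 active = activation factor of 2 or more for CYP2C9 at a 5 µM dose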;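 also: 0 = sulfaphenazole-blocked wells and 1 = vehicle-only wells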
Target sequence (P11712 whole entry, looked up): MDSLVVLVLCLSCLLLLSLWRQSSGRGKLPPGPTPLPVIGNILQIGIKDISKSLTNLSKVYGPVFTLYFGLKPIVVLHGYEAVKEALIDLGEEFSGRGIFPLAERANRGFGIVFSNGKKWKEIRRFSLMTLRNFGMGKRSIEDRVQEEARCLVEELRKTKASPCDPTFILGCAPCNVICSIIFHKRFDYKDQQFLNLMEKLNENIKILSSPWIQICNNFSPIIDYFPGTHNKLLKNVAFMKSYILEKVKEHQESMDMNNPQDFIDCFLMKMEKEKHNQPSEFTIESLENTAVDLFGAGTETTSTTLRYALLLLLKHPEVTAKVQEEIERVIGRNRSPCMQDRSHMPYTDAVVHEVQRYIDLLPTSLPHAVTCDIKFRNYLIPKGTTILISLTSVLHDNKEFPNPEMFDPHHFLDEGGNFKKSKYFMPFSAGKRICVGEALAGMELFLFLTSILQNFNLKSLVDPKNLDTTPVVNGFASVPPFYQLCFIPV
PostGolgi yeast: growth inhibition of a yeast mutant, post-Golgi transport screen; post-Golgi transport phenotypic cell assay; inhibition, % at 10 µM; actives 0.9% (n = 98,000); AID 739;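 also: yeast cells grown in 1536-well plates; yeast grown about 18 h at 30C before absorbance read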
PostGolgi ctrl: yeast control strain growth, post-Golgi counter-screen | efflux-deficient yeast background strain, growth absorbance A615, 16 h | inhibition, % at 10 µM | actives 5% (n = 98,000)
CYP2C9 inhib: human CYP2C9 inhibition; CYP2C9 Supersomes, luciferin-H conversion, luminescence; inhibition, % at 5 µM; actives 20% (n = 96,000); AID 777;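 active = blocking of liver enzyme CYP2C9 beyond about 50% at 5 µM, limit read from the data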
* marks the source's active call; other numbers are inactive results; . = no result shown. Rule as the data show it, unless noted: active = inhibition above about 30%; inactive = the rest.

SMILES	CYP2C19 inhib	CYP2C19 activ	CYP2C9 activ	PostGolgi yeast	PostGolgi ctrl	CYP2C9 inhib
C=CCn1c(SCC(=O)Nc2ccc3c(c2)CCC3)nnc1-c1cccs1	23	0.8	0.5	-5	11	47
O=C(COC(=O)C1=COCCO1)Nc1ccc(Oc2ccccc2)cc1	82*	0.2	0.1	3	1	90*
COCCNCCOc1ccccc1-c1ccccc1	59*	0.4	0.9	7	-5	13
O=C(C1CCCN(Cc2ccccc2C(F)(F)F)C1)N1CCCCC1 (configuration not stated)	25	0.8	0.7	-1	19	34
O=C(c1ccco1)N1CCN(c2nc3ccccc3n3nnnc23)CC1	19	0.8	0.5	5	17	47
CCc1cccc2c1NC(=O)[C@]21[C@@H]2C(=O)N(Cc3ccccc3)C(=O)[C@@H]2[C@@H]2CCCN21	20	0.8	0.9	-7	1	6
Cc1ccc(S(=O)(=O)Cc2ccc(C(=O)NCc3cccs3)o2)cc1	29	0.7	0.3	0	5	72*
O=c1[nH]c2ccc(Cl)cc2c(-c2ccccc2)c1N1CCOCC1	-7	1.1	0.9	-2	29	7
CCCn1nc(NS(C)(=O)=O)c2cc3cccc(C)c3nc21	32	0.7	0.3	0	36*	65*
Cc1ccc(S(=O)(=O)NC(=O)NCc2ccccn2)cc1	0	1	1	-4	-13	5
O=C(c1cc(C2CC2)on1)N1CCN(c2ccccc2)CC1	91*	0.1	0.5	7	-6	52*
O=C(CCNS(=O)(=O)c1cccs1)N1CCc2ccccc2C1	59*	0.4	1	4	2	3
O=C(OCc1c(Cl)cccc1Cl)c1cccnc1Cl	52*	0.5	1.8	16	8	-78
CCN(CC)CCCN1C(=O)C(O)=C(C(C)=O)C1c1cccc(OC)c1 (configuration not stated)	-21	1.2	1.1	10	-2	-9
O=C(COn1nnc2ccc(Cl)cc21)NCc1ccccc1	47	0.5	1.2	21	11	-16
CCc1nc2c(sc3nc(N4CCOCC4)c4c(c32)CC(C)(C)OC4)c(=O)o1	-1	1	0.4	.	.	61*
CCn1cc(SCC(=O)Nc2cc(C)on2)c2ccccc21	55*	0.4	0.9	22	-3	14
CCN(CC)C(=O)c1sc2nc(N3CCOCC3)c3c(c2c1N)CCCC3	-2	1	0.5	-3	10	52*
N#CCSc1nc(N)c(C#N)c(C2CCCCC2)c1C#N	11	0.9	0.5	18	51*	53*
CC(C)N(CCO)C(=O)C(c1ccccc1)c1ccccc1	90*	0.1	0.4	11	4	59*
C=CCn1cc(C(=O)NCCCOCC)c(=O)c2cc(S(=O)(=O)N(CC)CC)ccc21	24	0.8	0.4	-1	7	56*
COc1ccc(C(=O)Nc2ccccc2C(=O)NCc2ccco2)cc1OC	20	0.8	0.6	2	5	36
COc1ccccc1C(=O)NCCn1cc(SCC(=O)Nc2nnc(C)s2)c2ccccc21	44	0.6	0.2	0	12	76*
COc1ccc(CC(NC(C)=O)C(=O)NC2CCN(S(=O)(=O)c3cccc4ccccc34)CC2)cc1OC (configuration not stated)	19	0.8	0.9	2	2	8
O=c1sc2ccccc2n1CCOc1ccccc1	98*	0	0.1	-8	9	88*
SMILES	CYP2C19 inhib	CYP2C19 activ	CYP2C9 activ	PostGolgi yeast	PostGolgi ctrl	CYP2C9 inhib
COc1ccc(C(=O)C[n+]2ccc3c(c2)nc(-c2cc(OC)c(OC)cc2OC)n3C)cc1	1	1	1	-4	-2	-2
CCCCn1c2nc3ccccc3nc2c2c(=O)n(CCC)cnc21	16	0.8	0.8	3	14	25
c1ccc2c(c1)nc(N1CCOCC1)c1nncn12	2	1	0.8	14	0	15
Cc1cc(Cl)ccc1NC(=S)NCc1ccc(Cl)cc1	52*	0.5	0.5	6	-2	52*
CCOC(=O)c1c(C)[nH]c(C(=O)CSc2nnc(C3CC3)n2N)c1C	69*	0.3	0.3	14	-5	66*
COc1ccc(CCN(Cc2cc3cc(C)ccc3[nH]c2=O)C(=O)N2CCCC2)cc1OC	32	0.7	0	-6	-8	98*
CCOC(=O)C1CCN(S(=O)(=O)c2ccc(OCC)cc2)CC1	94*	0.1	1.1	-5	5	-11
O=C1CC(c2ccncc2)c2cc3c(cc2N1)OCCO3 (configuration not stated)	61*	0.4	0.4	-2	-6	59*
O=C(Nc1cccc(O)c1)c1cc(S(=O)(=O)N2CCCC2)ccc1Cl	46	0.5	0.2	1	4	82*
S=c1[nH]ncn1/N=C/c1ccccn1	3	1	0.6	3	9	36
CCC(C)(c1ccc(C=O)s1)c1ccc(C=O)s1	28	0.7	0.5	-3	18	52*
O=C(Nc1nc2ccccc2[nH]1)c1ccccc1	42	0.6	0.8	-13	-4	18
Cc1cc(N(C)C)c(C#N)c(NCc2ccccc2)n1	34	0.7	0.6	7	5	36
[O-]/[N+](=C\c1ccncc1)c1ccccc1	21	0.8	0.8	6	10	19
Cc1ccc(CNC(=O)CSc2nnnn2C)cc1	16	0.8	0.8	13	2	24
CCOC(=O)N1CCN(C(=O)CCCOc2ccccc2)CC1	13	0.9	1.1	6	0	-7
COc1ccc(CCNC(=O)c2ccc(CS(=O)(=O)c3ccc(C)cc3)o2)cc1OC	18	0.8	0.2	-6	-3	83*
CCOC(=O)c1c(C)n(C)c2ccc(OCC(O)CN(CC)CC)cc12 (configuration not stated)	-9	1.1	1	-4	5	0
O=C(NCc1ccc2c(c1)OCO2)C1CC(c2ccc(Cl)c(Cl)c2)=NO1 (configuration not stated)	6	0.9	0.9	5	0	8
CC(C)COC(=O)N(C)c1ccc(C(O)(C(F)(F)F)C(F)(F)F)cc1	11	0.9	0.6	26	1	42
CC1CCN(S(=O)(=O)c2ccc(NC(=O)CN3CCCC(C)C3)cc2)CC1 (configuration not stated)	14	0.9	0.7	-8	24	27
